Bioassay records deposited in PubChem by National Center for Advancing Translational Sciences (NCATS).
IL-1B inflam inh: qHTS for Inhibitors of Inflammasome Signaling: IL-1-beta AlphaLISA Primary Screen; activity change, % at 57.5 µM; THP-1 LPS/ATP IL-1B secretion, AlphaLISA, 16 h; hits give low values; AID 743279, 2014; 4.7% of 360,000 active; in the data active = activity change below about -50%; inconclusive = mostly about -30% to -49%
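THP-1 cells pretreated 1 hr with compounds (up to 57.5 uM final), then stimulated with LPS (250 ng/mL final) plus ATP (1.25 mM final); secreted IL-1B measured by AlphaLISA after 16 hr, decreased signal indicating inhibition.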
Gal4-VP16 FLuc: VP16 counterscreen qHTS for inhibitors of ROR gamma transcriptional activity | Drosophila S2 Gal4-VP16 UAS-luciferase, luminescence, 20 h | Potency, µM (top dose mostly 53.6 µM), most hits filed as inhibitors | 3.5% of 310,000 active | AID 2546, 2010;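 also: Gal4-VP16 expression switched on by copper sulfate through the metallothionein promoter; nearly all actives have a fitted effect of over 50% in size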
DT40 TDP1 CPT: qHTS for Inhibitors of human tyrosyl-DNA phosphodiesterase 1 (TDP1): qHTS in cells in presence of CPT. Potency, µM (titrated, usually from 46.2 µM), hits mostly inhibitors. chicken DT40 Tdp1-/-;hTDP1 cells + 20 nM CPT, ATP luminescence, 48 h. 12% of 420,000 active; also: nearly all actives have a fitted effect of over 55% in size
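Chicken DT40 Tdp1-/- cells stably complemented with human TDP1 were seeded at 400 cells/well in medium containing 20 nM camptothecin, exposed to pin-transferred compounds, and grown at 37 °C for at least 48 hr. Viability was read as ATP luminescence.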
TDP1 cell noCPT: qHTS for Inhibitors of human tyrosyl-DNA phosphodiesterase 1 (TDP1): qHTS in cells in absence of CPT | DT40 Tdp1-/- hTDP1 cells, no CPT, ATP luminescence, 48 h | Potency, µM (series often up to 46.2 µM), actives largely listed as inhibitors | 15% of 420,000 active | AID 686978, 2013; also: nearly all actives have a fitted effect of over 55% in size
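Stably hTDP1-transfected Tdp1-null chicken DT40 cells were treated with library compounds minus camptothecin and grown for at least 48 hr at 37 °C, after which cellular ATP was quantified by luminescence.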
RORg inh: qHTS for inhibitors of ROR gamma transcriptional activity; Drosophila S2 Gal4-RORgamma UAS-luciferase reporter, 20 h; Potency, µM (titrated, usually from 53.6 µM), actives largely listed as inhibitors; 5.4% of 310,000 active; also: nearly all actives have a fitted effect of over 60% in size
Target sequence (P51450 whole entry, looked up, the tested form may be a part): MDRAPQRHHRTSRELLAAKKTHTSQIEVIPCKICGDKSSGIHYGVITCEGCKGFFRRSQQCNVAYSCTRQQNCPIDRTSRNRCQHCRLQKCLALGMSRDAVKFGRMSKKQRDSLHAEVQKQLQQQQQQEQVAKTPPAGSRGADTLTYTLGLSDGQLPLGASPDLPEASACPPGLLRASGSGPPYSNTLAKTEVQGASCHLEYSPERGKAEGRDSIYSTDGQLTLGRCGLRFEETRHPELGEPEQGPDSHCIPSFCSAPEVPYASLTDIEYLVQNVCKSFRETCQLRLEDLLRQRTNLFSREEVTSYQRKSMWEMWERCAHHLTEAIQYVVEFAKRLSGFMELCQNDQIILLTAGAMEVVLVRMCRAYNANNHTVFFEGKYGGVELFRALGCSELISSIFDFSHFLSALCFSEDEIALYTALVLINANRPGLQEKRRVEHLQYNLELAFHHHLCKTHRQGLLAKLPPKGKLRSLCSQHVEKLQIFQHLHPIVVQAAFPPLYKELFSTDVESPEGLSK
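Stably transfected Drosophila Schneider cells are the test system, with ROR gamma fused to Gal4 and luciferase under UAS control; luminescence is read after 20 hr of 700 uM copper sulfate induction at ambient temperature.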
LDHA inh: qHTS assay for inhibitors of human lactate dehydrogenase | purified LDHA, NADH/diaphorase-resazurin fluorescence; hits give low values | activity change, % (values are at about 110 or 230 µM) | 0.15% of 480,000 active | AID 1347041, 2019; in the data active = activity change below about -30%; inconclusive = mostly about -25% to -30%
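Enzyme activity of human lactate dehydrogenase 5 (2 nM; 0.06 mM NADH, 0.2 mM pyruvate, 5 min, RT) is measured via a resazurin/diaphorase fluorescence readout of residual NADH.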
Numbers stand for hits; - = inactive; ? = inconclusive; . = no result given; [ ] = another dose, or the depositor's remark. In the library only some 18% were active in any assay of this set; here they are far more common. Unless noted, calls follow the shape of the dose curve; as a rule, active = well fitted curve in the direction sought with a large enough effect; inconclusive = small, poorly fitted or top-dose-only effect, or another doubt; inactive = no such curve, though single readings can be large; an effect the other way counts as inactive or inconclusive.

SMILES	IL-1B inflam inh	Gal4-VP16 FLuc	DT40 TDP1 CPT	TDP1 cell noCPT	RORg inh	LDHA inh
CN1Cc2c(N3CCOCC3)nc3sc(C#N)c(N)c3c2CC1(C)C	-	-	-	?	-	-
Cc1cccc(NC(c2ccccc2C)c2ccc3ccc(C)nc3c2O)n1 (stereo unspecified)	.	.	?	15µM	.	-
COc1ccc(NC(=O)c2nc[nH]c2C(=O)N[C@@H](C)C(=O)OC(C)(C)C)cc1	-	?	?	-	11.2µM	-
O=C(Nc1ccc(F)c([N+](=O)[O-])c1)C(=O)c1c(O)[nH]c2ccccc12	-	-	18µM	13µM	-	-
Cc1ccc(C(=O)Nc2cccc(-c3cn4ccccc4n3)c2)cc1	-52	-	?	?	-	-
Cn1c(=O)c2c(-c3ccc(Br)cc3)n(CCc3ccccc3)cc2n(C)c1=O	.	.	15µM	?	.	-
O=C(CCn1c(-c2ccccc2)cc2ccccc21)N1CCN(CCO)CC1	.	.	.	.	.	-
COc1ccc(NC(=O)CCc2c(C)c3ccc(O)c(C)c3oc2=O)c(OC)c1	.	.	.	.	.	-
CC(=O)Nc1cccc(-c2ccnc3c2CC(C)(C(=O)Nc2ccc4c(c2)OCO4)O3)c1 (stereo unspecified)	-	.	0.65µM	0.65µM	.	-
COc1ccc(N(CCOc2ccccc2)S(=O)(=O)c2ccccc2)cc1	-	.	?	16.4µM	.	-
CCCCn1c2c(c(=N)c3ccccc31)CCC2	-	-	?	?	-	-
O=C(CSc1nnc(N2CCOCC2)n1-c1cccc(F)c1)N(Cc1ccco1)C1=CCCCC1	.	.	.	.	.	-
O=S(=O)(Cc1ccc(Cl)cc1)Nc1ccc2c(c1)OCO2	-53.0	-	?	?	-	-
CCOC(=O)C1=C(C)N(C)C(=S)NC1c1cccc(Cl)c1Cl (stereo unspecified)	-	?	-	-	4µM	-
O=C(NCc1ccc(F)cc1)c1ccc(CS(=O)(=O)c2ccc(Br)cc2)o1	?	-	?	10µM	-	-
CC1(C)CC(=O)C2=C(C1)NC1=C(C(=O)c3ccccc31)C2c1ccc(C(F)(F)F)cc1 (stereo unspecified)	.	.	.	.	.	-
CCN(CC)S(=O)(=O)c1ccc(-c2nnc(SCC(=O)N3c4ccccc4CC3C)n2CC)cc1 (stereo unspecified)	-	-	15µM	21µM	?	-
CCOC(=O)Nc1cccc(OCC(=O)Nc2ccc3c(c2)CCC3)c1	-	.	?	23µM	.	-
COc1ccc(NC(=O)c2cc(S(=O)(=O)N(C)C)ccc2N2CCCC2)cc1Cl	-	-	-	?	-	-
CCn1c(CSc2nc3ccccc3s2)n[nH]c1=S	-	10µM	?	?	2.51µM	-
COc1ccc(CNC(=O)CN(Cc2ccccc2)S(=O)(=O)c2ccc(Cl)cc2)cc1	-	-	?	18µM	-	-
COc1ccc2c(Cl)c(C(=O)NN)sc2c1	?	?	-	-	11.2µM	-
Cc1ccc(-c2noc(C3CCCN(S(=O)(=O)c4ccc(S(=O)(=O)N(C)C)cc4)C3)n2)o1 (stereo unspecified)	-	-	-	?	-	-
COc1cc(N/C=C(\C(C)=O)c2ccccc2)cc(OC)c1	.	-	.	.	-	.
Cc1oc(-c2ccccc2F)nc1CS(=O)(=O)CC(=O)NCCCSC1CCCCC1	.	.	.	.	.	-
SMILES	IL-1B inflam inh	Gal4-VP16 FLuc	DT40 TDP1 CPT	TDP1 cell noCPT	RORg inh	LDHA inh
Cc1ccc(NC2=C/C(=N\S(=O)(=O)c3cccs3)c3ccccc3C2=O)c(C)c1	-97	?	2.6µM	2.6µM	?	-
CCOC(=O)[C@H](Cc1ccc(O)cc1)NC(=O)c1ccccc1	.	?	.	.	1.41µM	.
CC(=O)c1c(N2CCN(Cc3ccccc3)CC2)[nH]c(-c2ccccc2)nc1=S	-	?	?	?	14.1µM	-
COCCCn1c(Cc2c(F)cccc2Cl)n[nH]c1=S	.	.	.	.	.	-
CCOC(=O)Cn1c2c(c(=N)c3c1CCC3)CCC2	-	-	-	-	-	-
COCCCNc1oc(/C=C/c2cccc(OC)c2)nc1C#N	.	.	.	.	.	-
Cc1oc2cc(OC(=O)c3ccco3)ccc2c(=O)c1-c1ccccc1	.	.	.	.	.	-
